Measured values reported in PubChem BioAssay AID1619 (SRMLSC, 2009).
The whole screen tested about 220,000 compounds, of which about 830 (0.38%) were called active.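 Rule for the calls: active = compound inhibiting the enzyme by more than half at any dose during confirmatory dose-response retesting; inconclusive = strong single-dose inhibitors picked by rank but not retested; inactive = the rest.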 The list is a sample of the results. Potency and affinity values are given separately. Non-standard residues stand in square brackets, D forms with d. Residues, ends and D or L forms follow the SMILES beside them. ξ: configuration not given here. *: point of attachment. Cbz = O=C(OCc1ccccc1)*; OBn = c1ccc(CO*)cc1; ξP = O=C(O)C1CCCN1

Each compound was assayed against Leucine aminopeptidase (Plasmodium falciparum (isolate 3D7)) (UniProt Q8IL11) (assay: P. falciparum M17LAP inhibitors, primary screen, biochemical, fluorogenic H-Leu-NHMec substrate, 1536-well (AID 1619;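 note: plate controls were full reaction with DMSO carrier for no effect and no enzyme background for full effect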)). Details: recombinant M17LAP, H-Leu-NHMec fluorogenic kinetic assay; at 30 µM; active compounds read high.
Chain of Leucine aminopeptidase (Plasmodium falciparum (isolate 3D7)) (Q8IL11 whole entry, looked up): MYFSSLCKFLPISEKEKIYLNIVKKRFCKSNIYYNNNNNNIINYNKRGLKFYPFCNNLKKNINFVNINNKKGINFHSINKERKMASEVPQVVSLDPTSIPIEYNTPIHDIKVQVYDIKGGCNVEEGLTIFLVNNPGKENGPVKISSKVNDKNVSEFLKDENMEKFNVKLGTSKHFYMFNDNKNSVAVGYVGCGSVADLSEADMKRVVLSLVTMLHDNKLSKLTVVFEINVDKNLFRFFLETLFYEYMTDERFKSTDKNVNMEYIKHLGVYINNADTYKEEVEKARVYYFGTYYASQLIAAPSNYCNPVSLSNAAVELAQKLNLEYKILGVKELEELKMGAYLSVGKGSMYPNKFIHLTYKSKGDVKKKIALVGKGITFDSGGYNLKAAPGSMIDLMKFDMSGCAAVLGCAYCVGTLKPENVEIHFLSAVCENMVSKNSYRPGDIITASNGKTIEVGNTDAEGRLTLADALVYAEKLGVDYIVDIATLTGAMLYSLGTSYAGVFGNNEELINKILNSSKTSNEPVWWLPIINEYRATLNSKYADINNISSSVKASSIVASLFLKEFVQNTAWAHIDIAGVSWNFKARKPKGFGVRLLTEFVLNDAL

inhibition, inactive:
Nc1nonc1C(=O)N/N=C/c1cccc([N+](=O)[O-])c1 39.7%
CN(C)c1ccc(/C=N/NC(N)=S)cc1[N+](=O)[O-] -6.38%
CCCNS(=O)(=O)c1ccc(N2CCCC2=O)c([N+](=O)[O-])c1 -2.44%
CC(C)N(C(=O)C1CC(=O)OC12CCCCC2)C(C)C (configuration not stated) -0.49%
CCC(=O)Nc1c(-c2ccc(OC)cc2)c(=O)c2ccccc2n1C 0.6%
Cc1ccc(NS(=O)(=O)Cc2ccccc2)nc1 -10.1%
O=S(=O)(Cc1ccccc1)Nc1ccc(Br)cn1 8.11%
Cc1nc2c(cc1C(=O)N/N=C/c1ccc(O)c(O)c1)c(=O)n(C)c(=O)n2C 13.8%
Cc1ccccc1N1C(=O)CC2(CCCC2)CC1=O -2.41%
CN(C)c1ccc(/C=N/N=C(N)N)cc1[N+](=O)[O-] 58.3%
Cc1ccc(/C=C2\NC(=S)NC2=O)cc1[N+](=O)[O-] -1.94%
COc1cc(/C=N/NC(N)=O)ccc1OC(=O)c1ccc(C)cc1 -1.66%
Cc1ccc(-n2nnc3c(=O)n(CC(=O)N4CCC(C)CC4)cnc32)cc1 13.8%
OC1COC(OCC2OC(OCc3ccccc3)C(O)C(O)C2O)C(O)C1O (configuration not stated) -0.69%
Cc1ccc(C(=O)O/N=C(\c2ccccc2)c2cccnc2)cc1 -5.37%
CC1(C)N(O)CC(c2cccs2)=[N+]1[O-] 39.9%
CC(=O)C1(C)N(O)C(C)(C)C(c2cccs2)=[N+]1[O-] (configuration not stated) 11.1%
NNC(=O)c1ccc(COc2ccc3ccccc3c2)o1 7.87%
O=C1C2C3C=CC(CC3)C2C(=O)N1/N=C/c1ccc(O)cc1 (configuration not stated) 12.3%
COc1cc(/C=N/N2C(=O)C3C4C=CC(CC4)C3C2=O)ccc1O (configuration not stated) 18.2%
O=C1c2ccccc2C(=O)N1/N=C/c1ccc(O)c(O)c1O 9.31%
COc1cc(/C=N/N2C(=O)c3ccccc3C2=O)ccc1O 10.3%
O=C(Cn1cnc2c(cnn2-c2ccccc2)c1=O)NC1CCCC1 -1.27%
O=C(Nc1cccnc1)c1ccccc1O 8.37%
CCN(C(=O)COC(=O)c1cc(-c2ccccc2)nn1-c1ccccc1)C1CCS(=O)(=O)C1 (configuration not stated) -0.44%
O=C(CSc1nnc(-c2cccs2)n1-c1ccccc1)Nc1ccccc1 8.55%
COc1ccc(NC(=O)CSc2nnc(-c3cccs3)n2-c2ccccc2)cc1 0.69%
CCOC(=O)C1=C(O)C(=O)N(c2ccc(S(N)(=O)=O)cc2)C1c1cccc([N+](=O)[O-])c1 (configuration not stated) 0.08%
O=C(C1=C(O)C(=O)N(CCN2CCOCC2)C1c1ccncc1)c1ccco1 (configuration not stated) 17.6%
Cc1ccc(SC(C)C(=O)Nc2c(C)n(C)n(-c3ccccc3)c2=O)cc1 (configuration not stated) -0.12%
Cc1nnc(SC(C)C(=O)Nc2c(C)n(C)n(-c3ccccc3)c2=O)n1N (configuration not stated) 11.1%
Cc1c(NC(=O)CSc2nnc(Nc3ccccc3)s2)c(=O)n(-c2ccccc2)n1C 20.1%
Cc1c(NC(=O)C(C)Sc2ccccc2)c(=O)n(-c2ccccc2)n1C (configuration not stated) 8.89%
O=C(O)CCn1c(C2CCCCC2)nc2ccccc21 10.6%
CCc1cccc(NC(=O)CCSCCC(=O)Nc2cccc(CC)c2)c1 10.7%
O=C(CSCc1cccc(CSCC(=O)Nc2ccccc2)n1)Nc1ccccc1 6.32%
CC(C)OC(=O)CSc1ncnc2c1cnn2-c1ccccc1 -11.6%
S=C(NCc1ccco1)Nc1ccccc1Cl 2.12%
COc1cc(NS(=O)(=O)c2ccc(NC(=O)CN3C(=O)c4ccccc4C3=O)cc2)nc(OC)n1 45.7%
Cc1noc(NS(=O)(=O)c2ccc(NC(=O)c3cnc4scc(C)n4c3=O)cc2)c1C 49.8%
Cc1cc(NS(=O)(=O)c2ccc(NC(=O)c3cnc4sccn4c3=O)cc2)nc(C)n1 -3.04%
Cc1cc(C)nc(NS(=O)(=O)c2ccc(NC(=O)CN3C(=O)c4ccccc4C3=O)cc2)n1 8.34%
CN1C(=O)CS(=O)c2ccc(C(=O)NCCC3=CCCCC3)cc21 (configuration not stated) -0.02%
CCC(=O)N(Cc1ccc(C)cc1)Cc1cc2cc3c(cc2[nH]c1=O)OCO3 -7.35%
O=C(c1ccccc1)N1CCN(C(=O)c2ccccc2)C1c1ccccc1 -9.12%
Cc1cccc(NC(=O)CSCc2nc3c(nnn3Cc3ccc(F)cc3)c(=O)[nH]2)c1C 22.9%
O=C(CSCc1nc2c(nnn2Cc2ccc(F)cc2)c(=O)[nH]1)Nc1c(Cl)cc(Cl)cc1Cl 30.5%
CN1CCN(C(=O)C2=C[C@@H](c3ccccc3)C[C@@H](OCCCCO)O2)CC1 2.48%
COc1ccc(Br)cc1/C=N/Nc1cccc(C(=O)O)c1 25%
C=CCOc1c(CNc2cccc(C(=O)O)c2)cccc1OC 1.85%
O=C(NNC(=O)C1[C@H]2CCCC[C@@H]12)Nc1cccc2ccccc12 (some centres not stated) 0.58%
C/C(=N/OC(=O)c1c(F)cccc1F)c1nccs1 -5.2%
CC(=O)C1=C(O)C(=O)N(c2ccc(Br)cn2)C1c1ccc(F)cc1 (configuration not stated) 20.5%
O=C(CNC(=O)OCc1ccccc1)NCC(=O)N1CCCC1C(=O)OCc1ccccc1 (stereo not drawn) (Cbz-Gly-Gly-[ξP]-OBn) 2.1%
O=C(O)CCC(=O)N1CCC[C@H]1C(=O)O 3.33%
Cc1ccc(C(=O)CN(C(=O)c2ccc(Cl)c(Cl)c2)N2C(=O)C3C4C=CC(C4)C3C2=O)cc1 (configuration not stated) -2.9%
O=C(CSc1nc(-c2ccco2)cc(C(F)(F)F)n1)Nc1ccc2c(c1)CCC2 15.2%
COc1cccc(NC(=O)CSc2ncc(S(=O)(=O)c3ccccc3)c(=O)[nH]2)c1 9.3%
CCCc1cc(=O)[nH]c(SCC(=O)Nc2ccc3c(c2)CCC3)n1 19.8%
Cc1ccc2nc(SCC(=O)Nc3ccc4c(c3)CCC4)[nH]c2c1 -0.04%
Cc1ccc(NC(=O)CSc2ncc3ccccn23)cc1C -1.12%
O=C(CSc1ncc(S(=O)(=O)c2ccccc2)c(=O)[nH]1)Nc1ccccc1Cl 28.8%
Cc1ccc(NC(=O)CSc2ncn(-c3ccccc3)n2)cc1C 3.12%
O=C(CSc1ncccn1)Nc1ccc2c(c1)CCC2 -3.11%
COc1cc(/C=C/C(=O)c2c(O)cc(C)oc2=O)cc(OC)c1O 23.1%
CCOC(=O)c1sc(NNC(=O)c2ccc(F)cc2)nc1C 4.21%
CC(=O)c1cc(-c2ccccc2)n(CC(=O)N2CCC(N3CCCCC3)CC2)c1C 5.06%
CCOCc1nc(C)c(Cl)c(NS(=O)(=O)c2ccc(N)cc2)n1 -2.71%
CCCCCCCCn1c(N2CCN(c3cccc(Cl)c3)CC2)nc2c1c(=O)[nH]c(=O)n2C 0.06%
COc1ccc2nc(SCC(=O)Nc3ccc4c(c3)CCC4)[nH]c2c1 5.26%
CCCn1c(SCC(=O)Nc2ccc3c(c2)CCC3)n[nH]c1=O 24.5%
Cc1ccc(NC(=O)CSc2n[nH]c(-c3ccncc3)n2)cc1C 13.3%
COc1ccc(NC(=O)CSc2nc3c(c(=O)[nH]2)CCC3)cc1OC 7.54%
CCOC(=O)c1ccc(NC(=O)CSc2nc(SC)ns2)cc1 4.11%
COc1ccc(C(=O)CNc2ccc(C)cc2C)cc1 -4.8%
O=C(CSc1nc2nn(-c3ccccc3)c(=O)c-2c2n1CCCCC2)NCCc1ccccc1 -13.9%
O=C(Nc1cc2c(oc1=O)CCCC2=O)c1ccccc1 1.43%
CC1=C(C(=O)Nc2ccccc2)C(c2ccc(Cl)cc2)n2c(s/c(=C/c3cccc(OCC(=O)O)c3)c2=O)=N1 (configuration not stated) 4.09%
COc1cccc(C2C(C(=O)Nc3ccccc3)=C(C)N=c3s/c(=C/c4ccc(OCC(=O)O)cc4)c(=O)n32)c1 (configuration not stated) 55.7%
N=C1N(/N=C/c2ccccc2)C(=Nc2ccccc2)C(=S)N1c1ccccc1 16.1%
O=C1CC(N2CCC(c3nc4ccccc4s3)CC2)C(=O)N1Cc1ccccc1 (configuration not stated) -10.9%
CCN(c1ccccc1)S(=O)(=O)c1ccc2[nH]c(=O)[nH]c2c1 -1.87%
Cc1cccc(N(C)S(=O)(=O)c2ccc3[nH]c(=O)c(=O)[nH]c3c2)c1 53.7%
O=C(CSc1ccc2nnc(-c3ccccn3)n2n1)Nc1ccc2c(c1)OCO2 7.14%
CCOC(=O)N1CCC(NC(=O)C2CCCN(S(C)(=O)=O)C2)CC1 (configuration not stated) 5.41%
COCCOC(=O)C1=C(C)NC(=O)NC1c1c(F)cccc1Cl (configuration not stated) -12.3%
O=C(Cn1cc([N+](=O)[O-])cn1)Nc1cccnc1 1.1%
CC(=O)Nc1sc(C)c(C)c1C(=O)OC(C)C 14.2%
CCOC(=O)c1c(NC(=O)C2CC=CCC2C(=O)O)sc(C)c1CC (configuration not stated) 5.22%
COC(=O)c1c(NC(=O)C2CC=CCC2C(=O)O)sc(C(N)=O)c1C (configuration not stated) 51.5%
Cc1sc(NC(=O)c2cccs2)c(C(=O)OC(C)C)c1C 9.67%
COc1ccc(CCNC(=O)C2CC(=O)N(c3ccc(Br)cc3)C2)cc1OC (configuration not stated) 3.2%
